Source: PubChem BioAssay (Tox21)
Records with an inconclusive call do not appear. Entries that show only a call come without a potency. The source made the active and inactive calls. The call rests on the fitted dose curve; in most records, active means well fitted activation curve with a large enough effect in the repeat runs; inconclusive means weak or mixed curves; inactive means flat fitted curve, though single readings scatter.
Potency means the concentration at half of the fitted maximal effect.

Test: A CellTox Green Cytotoxicity Assay to monitor cytotoxicity in HEK293 cells - 8 hour (AID 1224884); further: nearly all actives have a fitted effect of over 35% in size
Conditions: CellTox Green fluorescence; series mostly up to 76.8 µM
From the text: National Center for Advancing Translational Sciences [NCATS]
NIH Chemical Genomics Center [NCGC]
U.S. Environmental Protection Agency [EPA]
National Institutes of Environmental Health Sciences [NIEHS]
National Toxicology Program [NTP]
Cell-based models are critical for drug discovery. Determining the natural cytotoxic effects resulting from test compounds is an essential research activity. A CellTox Green Cytotoxicity Assay to monitor cytotoxicity in real time of continues cell culture during 40 hours of the compound treatment was used to screen Tox21 10K library compounds in Hek293 cells. CellTox Green Cytotoxicity Assay is a nonlytic, homogeneous, biofluorescent method to measure cytotoxicity in cell culture after experimental manipulation. The assay system uses a proprietary asymmetric cyanine dye that is excluded from viable cells but preferentially stains the dead cell's DNA. […] Viable cells produce no appreciable increases in fluorescence. Therefore, the fluorescence signal produced by the binding interaction with dead cell DNA is proportional to cytotoxicity.
The mixture of Hek293 cell suspension and reagents were dispensed at 600cells/6 ul/well in 1536-well tissue culture treated black solid bottom plates using a Multidrop dispenser. After the assay plates were incubated at a 37 C/5% CO2 incubator for 5 hours, 23 nL of compounds dissolved in DMSO, positive and negative controls was transferred to the assay plate by a pintool work station. The plates were incubated at 37 C for 40 hours. The fluorescence intensity were measured at 0h, 8h, 16h, 24h, 32h and 40h time points using ViewLux plate reader during compound treatment.
For `CC(=O)OCC(=O)Nc1cc(C#N)cc(NC(=O)COC(C)=O)c1Cl`, the Potency was “inactive”. In the case of `O=C(CCCCC(=O)Nc1c(I)cc(I)c(C(=O)O)c1I)Nc1c(I)cc(I)c(C(=O)O)c1I`, the Potency is reported as “inactive”. In the case of `COc1cc2c(cc1OC)CN(C(=O)[C@H](C)N[C@@H](CCc1ccccc1)C(=O)O)[C@H](C(=O)O)C2`, the Potency is reported as “inactive”. With `CCC(=O)c1c(O)cc(O)cc1O` the Potency was “inactive”. For `C=C(C)[C@@H]1CC=C(C)C(=O)C1`, the Potency was “inactive”. For `Nc1nnnn1-c1ccccc1`, the Potency was “inactive”. For `CC(=O)c1cc(C)oc1C`, the Potency was “inactive”. For `COC(=O)c1ccccc1C(=O)O`, the Potency was “inactive”. In the case of `CCC(C)C(C)=O` (stereo not given), the Potency is reported as “inactive”. In the case of `CC/C=C\CCOC(=O)c1ccccc1O`, the Potency is reported as “inactive”. In the case of `CC(N)CCCC(C)(C)O` (stereo not given), the Potency is reported as “inactive”. With `CC(C)=CCC/C(C)=C/COC=O` the Potency was “inactive”. With `O=Cc1cc2ccccc2o1` the Potency was “inactive”. In the case of `CCCCSCCCC`, the Potency is reported as “inactive”. With `O=C(O)[C@H](O)c1ccccc1` the Potency was “inactive”. In the case of `CC1CCc2c(N3CCC(O)CC3)c(F)cc3c(=O)c(C(=O)O)cn1c23` (stereo not given), the Potency is reported as “inactive”. For `CC(CO)(CO)CO`, the Potency was “inactive”. For `Cc1c(Cl)cccc1Cl`, the Potency was “inactive”. With `CCCCCCCCCOC(=O)CCCCC(=O)OCCCCCCC` the Potency was 38.9 µM (active). In the case of `COc1cc(/C=C/C(N)=O)cc(OC)c1OC`, the Potency is reported as “inactive”. In the case of `C=CC(=O)OCC1CCCO1` (stereo not given), the Potency is reported as “inactive”. For `C=Cc1ccc(C(C)(C)C)cc1`, the Potency was “inactive”. In the case of `CC1=C(O)C(=O)C(C)O1` (stereo not given), the Potency is reported as “inactive”. With `CCOCCOCC` the Potency was “inactive”. In the case of `CCOC(=O)CC1(C)OCC(C)O1` (stereo not given), the Potency is reported as “inactive”. For `CCCCCCCCCCCCCBr`, the Potency was “inactive”. In the case of `CCCC(=O)OC/C=C(\C)CCC=C(C)C`, the Potency is reported as “inactive”. For `CCC(C(=O)OCCN1CCOC(c2ccccc2)C1C)c1ccccc1` (stereo not given), the Potency was “inactive”. With `CCCCCCCCCCCCCCCCCC#N` the Potency was “inactive”. For `Cc1cc(C)c(C(=O)O)c(C)c1`, the Potency was “inactive”. For `O=C1CCCCO1`, the Potency was “inactive”. With `Cc1c(NC(=O)c2cccnc2)c(=O)n(-c2ccccc2)n1C` the Potency was “inactive”. With `CCc1occc(=O)c1O` the Potency was “inactive”. In the case of `CN1CCOC(c2ccccc2)c2ccccc2C1` (stereo not given), the Potency is reported as “inactive”. For `CCCCCCCCCCOC(C)=O`, the Potency was “inactive”. For `CC(C)c1ccc(C=O)cc1`, the Potency was “inactive”. For `CCO[Si](CC)(OCC)OCC`, the Potency was “inactive”. With `CC(C)[C@H]1CC[C@H](C)C[C@@H]1O` the Potency was “inactive”. For `CCO`, the Potency was “inactive”. With `COc1ccc2c(c1)c1c3n2CCN(C)C3=NCC1` the Potency was “inactive”.
